This is an account of results in PubChem BioAssay (NCI).

Experiment [1] is described as follows: NCI Yeast Anticancer Drug Screen. Data for the rad50 strain (AID 155).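 Further: 0% = growth of vehicle-only cultures of the same strain.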 The following applies: S. cerevisiae rad50 strain growth inhibition; at 50.0 µM; hits give high values. An outline of the steps:
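Growth of the mutant yeast was measured after compound exposure and referenced to vehicle-treated cultures.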

Experiment [2] can be described thus: NCI Yeast Anticancer Drug Screen. Data for the mec2-1 strain (AID 157). The following applies: S. cerevisiae mec2-1 strain, at 50.0 µM, hits give high values. An outline of the steps:
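Test agents were screened against the mec2-1 yeast strain, with defined DNA repair or cell cycle alteration. Growth was scored as inhibition against vehicle-only controls.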

A short description of experiment [3]: NCI Yeast Anticancer Drug Screen. Data for the sgs1 mgt1 strain (AID 161).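 Further: 0% = growth of cultures given vehicle only.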 The following applies: S. cerevisiae sgs1 mgt1 strain, at 50.0 µM, hits give high values. An outline of the steps:
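Genetically altered yeast, compound exposure, growth inhibition relative to vehicle.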

A short description of experiment [4]: NCI Yeast Anticancer Drug Screen. Data for the cln2 rad14 strain (AID 165).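 Further: 0% = growth equal to vehicle treated cultures.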 The following applies: S. cerevisiae cln2 rad14 strain, at 50.0 µM, hits give high values. An outline of the steps:
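Growth of compound-exposed yeast (cln2 rad14 genotype) measured and expressed as inhibition relative to vehicle.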

Experiment [5] can be described thus: NCI Yeast Anticancer Drug Screen. Data for the bub3 strain (AID 167). The following applies: S. cerevisiae bub3 mutant strain, at 50.0 µM, hits give high values. Summed up: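 Whole-cell yeast assay. The mutant strain was incubated with compounds, and growth inhibition was determined by comparison with vehicle-treated cells.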
Experiment [6] in a line: NCI Yeast Anticancer Drug Screen. Data for the mlh1 rad18 strain (AID 175). The following applies: S. cerevisiae mlh1 rad18 strain growth inhibition; at 50.0 µM; hits give high values. An outline of the steps:
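In this whole-cell yeast screen, a strain with altered DNA damage repair is challenged with compound, and its growth is measured against matched vehicle-treated controls.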

Each structure is given as a SMILES string. This is part of a sample that, as a whole, favours compounds with a hit. Of some 79,000 tested, about 15% had one in any assay. Unmarked numbers belong to inactive results. Calls of active or inactive are those of the source. No stated cut-off is given here; in the data, active means growth inhibition above about 70%; inactive means the rest.

For the compound `O=c1oc2ccc(Cl)cc2c(OCCO)c1Cl`, the growth inhibition in experiment [1] was -5.2%; in experiment [2], 4.55%; in experiment [3], -4.45%; in experiment [4], -0.5%; in experiment [5], -5.95%; in experiment [6], -1.15%.
Regarding `COC1(c2ccccc2)N=C(c2ccc([N+](=O)[O-])cc2)OC1(C)C` (centres undefined), the growth inhibition in experiment [1] was 4%; in experiment [2], 1.7%; in experiment [3], 6.1%; in experiment [4], 38%; in experiment [5], -4.85%; in experiment [6], -4.8%.
In the case of `NC(CC(=O)Nc1ccc(Cl)cc1)=Nc1ccccc1`, the growth inhibition was -28.6% in experiment [1]; -12.9% in experiment [2]; -11.2% in experiment [3]; -10.3% in experiment [4]; -14.4% in experiment [5]; -18.9% in experiment [6].
Consider `O=c1oc2c3ccc4ccccc4c3n(CCN3CCCCC3)c2c2ccccc12`, for which the growth inhibition in experiment [1] is 30.4%; in experiment [2], 53.6%; in experiment [3], 22.9%; in experiment [4] it was 32.5%; in experiment [5], 44.3%; in experiment [6], 77.1% (active).
As for `Cc1ccc(NC(=O)C(=O)CC(=O)c2c(C)n([O-])c3ccccc3[n+]2=O)cc1`, the growth inhibition in experiment [1] is 5.65%; in experiment [2], 6.95%; in experiment [3], -6.5%; in experiment [4], 16.4%; in experiment [5] it was -1.55%; in experiment [6], 17.4%.
With `CC(=O)OC1CC(=O)OC(C)(C)C2CC(=O)C3(C)C(CCC4(C)C(c5ccoc5)OC(=O)C5OC543)C12C` (centres undefined), the growth inhibition in experiment [1] was 20.5%; in experiment [2] it was -18.3%; in experiment [3], 11.1%; in experiment [4], 2.85%; in experiment [5], -6.55%; in experiment [6], 21.1%.
As to `CCOC(=O)C(CCCCC(CN(CC)CC)(C(=O)OCC)c1ccccc1)(CN(CC)CC)c1ccccc1` (centres undefined), the growth inhibition was 29.4% in experiment [1]; -10.2% in experiment [2]; 11.7% in experiment [3]; 0.65% in experiment [4]; 2% in experiment [5]; 12.3% in experiment [6].
As to `CSC1(C(=O)O)C2CCC3C2CCC31` (centres undefined), the growth inhibition in experiment [1] is 12.7%; in experiment [2], 16.1%; in experiment [3], 9.95%; in experiment [4], 26.9%; in experiment [5] it was 51.2%; in experiment [6], 41.5%.
`CN(C)c1ccc(/C=C(\C#N)C(=O)c2ccccc2)cc1`: the growth inhibition in experiment [1] is -9.8%; in experiment [2], 8.25%; in experiment [3], 8.9%; in experiment [4], -7.15%; in experiment [5] it was 6.85%; in experiment [6], 22.9%.
In the case of `CCC(=O)N(C)C1(C#N)CCCCC1`, the growth inhibition in experiment [1] was 29.4%; in experiment [2], -42.9%; in experiment [3], 13%; in experiment [4], 0.1%; in experiment [5], 4.85%; in experiment [6] it was 24.2%.
In the case of `O=[N+]([O-])c1ccc(S(=O)(=O)c2ccc(N=CN3CCCC3)cc2)cc1`, the growth inhibition in experiment [1] is 22.9%; in experiment [2] it was 16.4%; in experiment [3], 18.4%; in experiment [4], 4.05%; in experiment [5], 18%; in experiment [6] it was 23%.
As to `CC(C)C(=O)Nc1cccc([N+](=O)[O-])c1`, the growth inhibition in experiment [1] was -2.1%; in experiment [2], -8.75%; in experiment [3], 6.75%; in experiment [4], -24.6%; in experiment [5] it was -6.85%; in experiment [6], -7.6%.
With `COc1ccc(N/N=C2\CCOc3ccc(C)cc3C2=O)cc1`, the growth inhibition in experiment [1] was 53.6%; in experiment [2], 27.8%; in experiment [3], 42.5%; in experiment [4] it was 14.6%; in experiment [5], 52%; in experiment [6], 46.7%.
As for `O=C1NN=CN2C(=O)CCC12` (centres undefined), the growth inhibition in experiment [1] was 26.4%; in experiment [2] it was 3.45%; in experiment [3], 14.3%; in experiment [4], 4.15%; in experiment [5], 14.4%; in experiment [6], -3.4%.
As for `COc1ccc(C(C)=C(C#N)C#N)cc1`, the growth inhibition in experiment [1] was 18.9%; in experiment [2], 2.7%; in experiment [3] it was -5.65%; in experiment [4] it was 16.1%; in experiment [5], 20.4%; in experiment [6], 13.1%.
On to `CCCNC(=O)Nc1ccc2c(c1)Cc1cc([N+](=O)[O-])ccc1-2`, for which the growth inhibition is -12.2% in experiment [1]; 2.5% in experiment [2]; -4.3% in experiment [3]; -42% in experiment [4]; 6.75% in experiment [5]; -14.3% in experiment [6].
For the compound `Cc1cccc(NC(=O)COc2ccc(Cl)cc2C)c1`, the growth inhibition in experiment [1] was 8.35%; in experiment [2], 4.4%; in experiment [3], 9.55%; in experiment [4], 39.5%; in experiment [5] it was 0.4%; in experiment [6], -0.2%.
In the case of `CCC(C(=O)O)C(=O)O.[NH-]CC1CCCC[N-]1.[Pt+2]`, the growth inhibition in experiment [1] is 7.7%; in experiment [2], -3.6%; in experiment [3], 2.55%; in experiment [4], 7.95%; in experiment [5], -39.5%; in experiment [6] it was -34.7%.
With `Nc1nc(NCc2ccccc2)cc(=O)[nH]1`, the growth inhibition was 3.35% in experiment [1]; -20.8% in experiment [2]; -5.25% in experiment [3]; -0.4% in experiment [4]; -20.8% in experiment [5]; -2.75% in experiment [6].
